# Compound activity deposited in PubChem BioAssay by National Center for Advancing Translational Sciences (NCATS).
# Pf growth 48h: P. falciparum growth inhibition at 48 hours (one generation) | P. falciparum luciferase growth in erythrocytes, 48 h | AID 504832 | Potency, µM (doses to about 28.7 µM), without a hit: top-dose activity change, negative = inhibition, hits mostly inhibitors | hit rate 5.9% among 310,000; further: potency means the concentration at half of the fitted maximal effect
#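 Luminescence readout; reporter = integrated firefly luciferase in P. falciparum. RBC culture at 2% hematocrit, 0.1% parasitemia final, 37 C/5% CO2; decreased signal taken as growth inhibition.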
# HCV inhibitor: HCV inhibition | Huh7.5.1 HCVcc-Cre infection, luciferase reporter, 44 h | Potency, µM (doses to about 41.8 µM), without a hit: top-dose activity change, negative = inhibition, usual class: inhibitors | hit rate 3.4% among 340,000; further: potency means the concentration at half of the fitted maximal effect
#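 HCVcc-Cre virus at an moi near 0.5 was added right after compound to cells cultured 4 h from seeding (1,000 cells/well). Luciferase activity was determined 44 h later, 15 min after substrate addition at RT.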
# Pf growth 96h: P. falciparum growth inhibition at 96 hours. P. falciparum luciferase reporter growth, 96 h. Potency, µM (top dose mostly 28.7 µM), for the others: at the highest dose activity change, negative = inhibition, usual class: inhibitors. hit rate 6.9% among 320,000. AID 504834; further: potency means the concentration at half of the fitted maximal effect
#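 Luminescence readout: decreased luciferase signal marks inhibited growth of reporter-expressing P. falciparum in infected red cells (2% hematocrit, 0.05% parasitemia final), exposed to compound two generations (96 h, 37 C, 5% CO2).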
# HCMV antiviral: human cytomegalovirus inhibition; HFF cells, HCMV-luciferase reporter, 72 h; stronger effect = lower value; activity change, negative = inhibition, % at 57.5 µM; hit rate 4.5% among 410,000; AID 1259415; in the data active means activity change below about -60%; inconclusive means no clear call, values can overlap the other calls; inactive means above about -39%
#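 Cell-based, HFFs, 1000 cells/well, 16 h 37C; cpds in DMSO + HCMV-luc, MOI 1 PFU/cell; 72 h 37C; OneGlo luminescence after 5 min RT; norm. to buffer vs Salinomycin 10uM.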
# Numbers without * were called inactive; i = inactive; ? = inconclusive; / = no result given; ! = a repeat was not active. In the library only some 13% were active in any assay of this set; here they are far more common. Unless noted, the call rests on the fitted dose curve; in most records, active means well fitted inhibition curve with a large enough effect; inconclusive means small, poorly fitted or top-dose-only effect, or another doubt; inactive means no such curve, though single readings can be large or run the other way. On the % scale 0 is the no-effect control and ±100 the full control effect.
SMILES,Pf growth 48h,HCV inhibitor,Pf growth 96h,HCMV antiviral
Cc1ccc(NC(=O)CCCN2C(=O)c3cccc4cccc(c34)C2=O)cc1,9.1%,?,33.1%,-73.4*
Cc1ccc(N2CN=c3s/c(=C\c4cccnc4)c(=O)n3C2)cc1,?,-11.5%,39.7%,-69.0*
O=C(Nc1cccc(Cl)c1)N1Cc2ccccc2Oc2ncccc21,/,/,/,17.5
CCOc1ccc(CNC(=O)Cn2ncc3c(=O)oc4ccc(C)cc4c32)cc1,/,/,/,3.0
C=CCn1c(C)cc(C(=O)CSc2nnc(-c3cccc(S(=O)(=O)N(CC)CC)c3)o2)c1C,10.4µM*,8.91µM*,?,-12.6
CN(C)c1ccc(C(CNC(=O)c2ccccc2Cl)N2CCCC2)cc1 (configuration not stated),/,/,/,-10.9
COc1cc(C(C)=O)ccc1OCC(=O)Nc1ccc(Cl)c(S(=O)(=O)N2CCOCC2)c1,4.15µM*,12.6µM*,2.08µM*,64.6
CCOc1cc(CNC(CC)CO)ccc1OCC(=O)Nc1cccc(C(F)(F)F)c1 (configuration not stated),-13.9%,1.12µM*,?,-36.7
Cc1ccc(-n2cccc2C(=S)N=P(N(C)C)(N(C)C)N(C)C)cc1,/,?,35.3%,-79.5*
CC(NS(=O)(=O)c1ccccc1)C(c1cccs1)N1CCN(C)CC1 (configuration not stated),18.8%,-2.6%,?,-15.3
CCN(CC)S(=O)(=O)c1ccc(/C(O)=C(\C#N)c2nc3ccccc3n2C)cc1,?,?,0.262µM*,?
O=C(O)C(Cc1ccc(OS(=O)(=O)Cc2ccccc2)cc1)NS(=O)(=O)Cc1ccccc1 (configuration not stated),/,6.5%,/,-60.2*
CC(C)(C)OC(=O)N1CCC(c2c(C(=O)NCC3CCN(C4CCCC4)C3)cnn2-c2ccc(F)cc2)CC1 (configuration not stated),2.62µM*,-15.0%,-10.2%,?
CCn1cc(CN2CCCC(C(=O)c3ccc(-c4ccccc4)cc3)C2)cn1 (configuration not stated),41.7%,?,-17.7%,-61.0*
CCCSC1=C(C#N)C(c2ccccc2C)CC(=O)N1 (configuration not stated),?,-11.5%,15.8%,-99.3*
COCCCn1c(=NC(=O)c2ccncc2)c(C#N)cc2c(=O)n3cccc(C)c3nc21,2.94µM*,5.6%,3.3%,-5.9
O=C(c1ccco1)N1CCN(S(=O)(=O)c2ccc3c(c2)CCN3C(=O)C2CCC2)CC1,13.1µM*,?,-6.2%,-16.6
Cc1cccc(C)c1OCC(=O)N(Cc1ccccc1F)C1CCS(=O)(=O)C1 (configuration not stated),/,/,/,7.5
CN(C)CCN=Cc1c(O)n(-c2cccc3ccccc23)c(=O)[nH]c1=O,-3.3%,5.4%,10.4µM*,15.2
Cc1ccc2c(c1)cc1c(=O)n(CC(=O)NC(C)CCc3ccccc3)nc(C)n12 (configuration not stated),/,/,/,-7.8
O=C(Nc1ccncc1)c1cccc(S(=O)(=O)N2CCN(c3ccc(F)cc3)CC2)c1,?,?,11.7µM*,-71.4*
Cc1cc2ccccc2n1CCNC(=O)c1ccccc1F,/,/,/,6.4
OCCN1CC(O)C(O)C(O)C1CO (configuration not stated),-3.0%,/,0.7%,/
O=C(c1ccco1)[C@@H]1[C@@H]2C(=O)N(c3ccccc3)C(=O)[C@@H]2C2c3ccccc3C=CN21 (some centres not stated),-4.2%,6.4%,4.65µM*,48.4
CCc1nc(SCC(=O)Nc2cc(C)ccc2OC)c2c(C)c(C)sc2n1,-19.6%,?,26.5%,-27.6
SMILES,Pf growth 48h,HCV inhibitor,Pf growth 96h,HCMV antiviral
COc1ccc(CCC(=O)NCc2nc3cccnc3n2Cc2ccc(C)cc2)cc1,/,/,/,33.9
Cc1ccccc1-c1nc(CN2CCC(C(=O)NCc3ccc(F)cc3)CC2)c(C)o1,/,/,/,1.8
CCCn1nc(C(=O)N2CCN(S(=O)(=O)c3ccc(C)c(C)c3)CC2)c2ccccc2c1=O,11.7µM*,14.1µM*,?,-10.7
CC1(C(=O)Nc2ccc(Cl)c(C(F)(F)F)c2)Cc2c(-c3cccc(C(N)=O)c3)ccnc2O1 (configuration not stated),/,/,/,-30.8
CCOc1ccc(-c2cc(C)[n+](CCc3ccc(OC)c(OC)c3)c(-c3ccc(OCC)cc3)c2)cc1,?,5.62µM*,?,-97.5*
O=C(O)c1cccc2c1-c1ccc([N+](=O)[O-])cc1C2=O,/,27.3%,/,22.0
O=C(CCCN1C(=O)c2ccccc2C1=O)Nc1c2c(nc3c1CCC3)CCC2,?,8.9%,0.465µM*,66.2
O=C1c2ccccc2C(=O)c2[nH]cnc21,?,-21.1%,?,-26.2
COCCn1c(CNC(=O)c2cc([N+](=O)[O-])ccc2Cl)nc2cccnc21,/,/,/,2.1
Cc1csc2nc(COc3ccccc3NC(=O)c3ccccc3Cl)cc(=O)n12,/,/,/,2.5
CC(=O)N1CCC2(CC1)OC(=O)C(C)=C2C(=O)NCc1cccc(Cl)c1,/,/,/,-1.0
Cc1ccccc1S(=O)(=O)N1[C@@H](c2ccccc2)C(C(=O)O)=CC[C@H]1c1ccc(Cl)cc1,?,3.6%,46.6%,-99.0*
O=C(Cc1ccc(F)cc1)N1CCC(c2nc3c(nnn3Cc3ccc(Cl)cc3)c(=O)[nH]2)CC1,/,/,/,11.0
S=C(c1ccc2c(c1)OCO2)N1CCOCC1,?,19.4%,-7.3%,-8.0
CCC1=C(c2ccc(C)cc2)S(=O)(=O)N=C1N1CCC(C(=O)Nc2ccccc2C(=O)OC)CC1,/,/,/,-1.2
CCOC(=O)N1CCC(NC(=O)c2ccc3c(c2)N(Cc2ccc(F)cc2)CCS3)CC1,4.65µM*,17.8µM*,?,-24.7
O=C(NC1CCCCC1)N1CCC(c2nc(-c3ccc(S(=O)(=O)N4CCCC4)cc3)no2)CC1,?,?,4.5%,-61.8*
O=C(c1cccc(Cl)c1)N(Cc1ccco1)Cc1ccccc1Cl,/,/,/,-39.3
COc1cc2nc(N3CCNCC3)nc(N)c2cc1OC,?,22.4µM*,/,?
N#Cc1ccccc1Cn1c(=O)n(Cc2ccc(C(=O)NCc3ccco3)cc2)c(=O)c2ccccc21,2.94µM*,-5.3%,81.0%,-24.2
COc1ccc(C2C(C(=O)OC3CCCCC3)=C(C)Nc3nnnn32)c(OC)c1OC (configuration not stated),9.28µM*,17.6%,5.3%,22.9
O=C(/C=C/c1ccccc1O)c1ccccc1,/,13.2%,/,3.9
COC(=O)c1cc(Cl)ccc1NC(=O)CSc1ncc(S(=O)(=O)c2ccc(Br)cc2)c(=O)[nH]1,/,/,/,-35.1
O=C(Nc1ccc(S(=O)(=O)N2CCCC2)cc1)c1ccc(Cl)nc1,?,?,?,-29.3
O=C1c2ccccc2C(=O)c2[nH]c(=O)[nH]c21,/,6.31µM*,1.65µM*,-98.6*
SMILES,Pf growth 48h,HCV inhibitor,Pf growth 96h,HCMV antiviral
O=C(C1=C[C@@H](c2ccc3c(c2)OCO3)C[C@@H](OCc2ccc(CO)cc2)O1)N1CCOCC1,-12.7%,-7.9%,?,-18.1
O=C(CSc1cn(CCNC(=O)c2cccs2)c2ccccc12)NCc1ccccc1,?,11.2µM*,-11.1%,-33.3
CCOC(=O)Nc1sc2c(c1C#N)CCC(C)C2 (configuration not stated),114.3%,-21.9%,?,/
CCOC(=O)COc1ccc(-c2nnn(CC(=O)Nc3ccccc3)n2)cc1,/,/,/,-3.9
CS(=O)(=O)c1cnc(-c2ccccc2)nc1Oc1ccc(F)cc1,13.1µM*,5.0%,?,-28.9
CCN1/C(=C\C=C\C2=[N+](CC)c3ccccc3C2(C)C)C(C)(C)c2ccccc21,/,0.562µM*,0.147µM*,/
